Compound activity from PubChem BioAssay.
Rows were chosen to be rich in hits. Some 3.5% of all compounds tested hit in one or more screens of this group.
TEAD-YAP inh – TEAD-YAP interaction inhibition | inhibition, % at 9.12 µM | HEK-TIYL cells, TEAD-Gal4/YAP UAS-luciferase luminescence | 640,000 tested, 1.4% active; in the data active = inhibition above about 32%;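 note: 0% = median of test compound wells and 100% = reference inhibitor wells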
GPR151 activ – activates the human receptor GPR151. Q8TDV0. PathHunter beta-arrestin GPR151 cells, luminescence. activation, % at 11.2 µM. 650,000 tested, 1% active. AID 1508602; in the data active = activation above about 4.9%;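 note: 0% = median of compound wells and 100% = cells with positive control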
FBW7 act – human FBW7 E3 ligase activation, primary screen | Q969H0 | normalized activity (activation), % at 26.1 µM | AlphaScreen FBW7–phospho-cyclin E peptide binding, activator screen | 650,000 tested, 0.13% active | AID 1259310; in the data active = normalized activity above about 1.9%;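 note: purified mutant Fbw7 with reduced substrate affinity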
Target sequence (Q969H0 whole entry, looked up): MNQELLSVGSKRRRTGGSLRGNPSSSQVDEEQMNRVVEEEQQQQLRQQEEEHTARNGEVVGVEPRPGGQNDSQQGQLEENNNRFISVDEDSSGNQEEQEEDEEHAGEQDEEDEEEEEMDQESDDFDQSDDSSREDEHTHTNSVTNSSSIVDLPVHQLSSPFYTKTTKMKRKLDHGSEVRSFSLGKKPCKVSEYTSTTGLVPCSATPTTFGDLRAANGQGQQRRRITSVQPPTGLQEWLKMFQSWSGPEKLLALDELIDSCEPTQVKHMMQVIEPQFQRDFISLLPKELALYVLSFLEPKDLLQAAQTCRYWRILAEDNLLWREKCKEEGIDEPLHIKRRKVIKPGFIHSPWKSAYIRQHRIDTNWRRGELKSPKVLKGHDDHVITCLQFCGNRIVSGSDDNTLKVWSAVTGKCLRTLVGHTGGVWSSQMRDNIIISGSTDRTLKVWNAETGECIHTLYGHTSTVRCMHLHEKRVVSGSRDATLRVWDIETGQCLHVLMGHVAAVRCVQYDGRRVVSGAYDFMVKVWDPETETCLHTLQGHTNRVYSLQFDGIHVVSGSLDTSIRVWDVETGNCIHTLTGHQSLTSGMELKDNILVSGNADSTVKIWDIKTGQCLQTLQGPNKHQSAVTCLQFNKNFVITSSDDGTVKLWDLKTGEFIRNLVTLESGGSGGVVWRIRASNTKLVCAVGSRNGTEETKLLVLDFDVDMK
MITF inh – human MITF inhibition, primary screen | inhibition, % at 2.6 µM | AlphaScreen MITF homodimerization, bead proximity signal | 650,000 tested, 0.91% active | O75030 | AID 1259374; in the data active = inhibition above about 50%;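 note: 0% = vehicle wells with protein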
GPR151 conf act – human GPR151 activation, confirmation screen. shares compounds with GPR151 activ. GPR151 PathHunter beta-arrestin cells, luminescence, 90 min; % of EA-reagent control over plate median. activation, % at 11.2 µM. 6,700 tested, under 10 active. AID 1508609;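 active = mean percent activation across replicates above the confirmation screen cutoff of 4.91%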
GPR119 counter – GPR119 activation, counter-screen for GPR151 activators; activation, % at 11.2 µM; shares compounds with GPR151 activ; 6,700 tested, 0.3% active; GPR119 PathHunter beta-arrestin cells, luminescence, 90 min; 0 = compound-well median, 100 = enzyme-acceptor control;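 active = mean percent activation in the counterscreen above 29.09%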;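 note: counterscreen on off-target GPR119 to flag nonselective hits from the GPR151 activator screen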
* marks the source's active call; other numbers are inactive results.

What do the screens show for `O=C(Nc1nccs1)c1ncoc1-c1cccs1`?
TEAD-YAP inh: 5; GPR151 activ: 8.7*; FBW7 act: 0; MITF inh: -14; GPR151 conf act: 0; GPR119 counter: 4

Results for COc1cc(C2C(C(=O)OC3CCCCC3)=C(C)NC3=C2C(=O)CC(C)(C)C3)cc(OC)c1OC (configuration not stated) ?
TEAD-YAP inh: -5; GPR151 activ: 12*; FBW7 act: 0; MITF inh: -9; GPR151 conf act: 0; GPR119 counter: 6

How did O=C(NCCC1=CCCCC1)c1ccc(N2CC3CC(C2)c2cccc(=O)n2C3)c(NC(=O)c2c(F)cccc2F)c1 (configuration not stated) do in these assays?
TEAD-YAP inh: -4; GPR151 activ: 8.0*; FBW7 act: 0; MITF inh: 4; GPR151 conf act: 0; GPR119 counter: 3

Results for CC(C)c1ccc(C2C(C#N)=C(N)OC(N)=C2C#N)cc1 ?
TEAD-YAP inh: -2; GPR151 activ: 0; FBW7 act: 0; MITF inh: -7

Results for C/C(CC(=O)Nc1cc([N+](=O)[O-])ccc1C)=N\NC(=O)C(=O)NCCO ?
TEAD-YAP inh: -8; GPR151 activ: 8.3*; FBW7 act: 0; MITF inh: -4; GPR151 conf act: 0; GPR119 counter: 9

Results for CCOC(=O)c1c(NC(=O)CCCOc2cccc(C)c2)sc(C)c1C ?
TEAD-YAP inh: -6; GPR151 activ: -1; FBW7 act: 0; MITF inh: -5

Results for O=C(NC1CCC1)c1cc(COc2cccc3cnccc23)on1 ?
TEAD-YAP inh: 27; GPR151 activ: 0; FBW7 act: 0; MITF inh: 6

Results for CC(CO)(CO)NC(=O)C(=O)Nc1ccccc1 ?
TEAD-YAP inh: -56; GPR151 activ: 0; FBW7 act: 0; MITF inh: -11

What do the screens show for `Cc1ccc(C2CC(c3cccs3)=NN2C(=O)CSc2nnc(CNC(=O)c3cccs3)n2-c2cccc(C(F)(F)F)c2)cc1` (configuration not stated)?
TEAD-YAP inh: -6; GPR151 activ: 0; FBW7 act: 0; MITF inh: 9

What do the screens show for `Cc1ccc(-n2ncc3c(SCC(=O)NC(C)(C)C)ncnc32)c(C)c1`?
TEAD-YAP inh: 4; GPR151 activ: 7.2*; FBW7 act: 0; MITF inh: -6; GPR151 conf act: 0; GPR119 counter: -4

Results for COc1ccccc1C(CC(=O)Nc1nccs1)c1ccc2c(c1)OCO2 (configuration not stated) ?
TEAD-YAP inh: -5; GPR151 activ: 6.6*; FBW7 act: 0; MITF inh: 0; GPR151 conf act: 0; GPR119 counter: 13

Results for CCSc1ccccc1C(=O)N1CCc2ccccc21 ?
TEAD-YAP inh: 1; GPR151 activ: -1; FBW7 act: 0; MITF inh: 19

How did C=CCNC(=O)CN1CCC(O)(c2cccnc2)CC1 do in these assays?
TEAD-YAP inh: -8; GPR151 activ: 6.2*; FBW7 act: 0; MITF inh: -12; GPR151 conf act: -1; GPR119 counter: -3

How did COc1cc(CSc2nc(CC(=O)NCC3CCCCC3)cs2)cc(OC)c1 do in these assays?
TEAD-YAP inh: 2; GPR151 activ: 1; FBW7 act: 0; MITF inh: -46

How did CC(C)C[C@@H]1NC(=O)[C@H]2CN(S(=O)(=O)c3ccccc3F)CCN2C1=O do in these assays?
TEAD-YAP inh: -7; GPR151 activ: 0; FBW7 act: 0; MITF inh: 4

Results for CC(C)CN1CCN(Cc2cccc3nccnc23)CC1CCO (configuration not stated) ?
TEAD-YAP inh: -5; GPR151 activ: 0; FBW7 act: 0; MITF inh: -1

How did Cn1c(=O)c2c(nc(SCc3ccccc3F)n2C)n(C)c1=O do in these assays?
TEAD-YAP inh: 7; GPR151 activ: 4.9*; FBW7 act: 0; MITF inh: 1; GPR151 conf act: 1; GPR119 counter: 12

How did C=CCOc1ccccc1CN1CCc2nnc(CNC(=O)C3CCC(=O)N3)n2CC1 (configuration not stated) do in these assays?
TEAD-YAP inh: -7; GPR151 activ: 5.6*; FBW7 act: 0; MITF inh: 7; GPR151 conf act: 1; GPR119 counter: 11

Results for COc1cccc(-c2cc(C(=O)NCCCn3ccnc3)c3ccccc3n2)c1 ?
TEAD-YAP inh: 8; GPR151 activ: 7.2*; FBW7 act: 0; MITF inh: 3; GPR151 conf act: 2; GPR119 counter: 13

Results for CN(C)c1cccc(Nc2cc(Nc3ccc(N4CCOCC4)cc3)ncn2)c1 ?
TEAD-YAP inh: -9; GPR151 activ: 5.2*; FBW7 act: 0; MITF inh: 1; GPR151 conf act: 0; GPR119 counter: 18

What do the screens show for `O=C(c1c[nH]c2ccc(S(=O)(=O)N3CCCCCC3)cc2c1=O)N1CCOCC1`?
TEAD-YAP inh: 1; GPR151 activ: 11*; FBW7 act: 0; MITF inh: 14; GPR151 conf act: 0; GPR119 counter: 4

Results for COc1cccc(CNC(=O)c2c(C(F)(F)F)nc3ccc(C)cn23)c1 ?
TEAD-YAP inh: -2; GPR151 activ: 2; FBW7 act: 1; MITF inh: 8

Results for COc1ccc(OCc2cc(C(=O)N(C)CC3CCCN3C)no2)c(Cl)c1 (configuration not stated) ?
TEAD-YAP inh: -12; GPR151 activ: 0; FBW7 act: 0; MITF inh: -7

How did OCCC1CN(Cc2cccn2-c2ncccn2)CCN1CCCc1ccccc1 (configuration not stated) do in these assays?
TEAD-YAP inh: -1; GPR151 activ: -2; FBW7 act: 0; MITF inh: 5

How did CC(C)n1cnc2c(NCc3nc4ccccc4[nH]3)nc(Nc3nc4ccccc4n3C)nc21 do in these assays?
TEAD-YAP inh: 0; GPR151 activ: 0; FBW7 act: 0; MITF inh: 5

Results for CCC1Sc2cc(S(=O)(=O)CCC(=O)NCc3cccnc3)ccc2NC1=O (configuration not stated) ?
TEAD-YAP inh: 10; GPR151 activ: 7.5*; FBW7 act: 0; MITF inh: 0; GPR151 conf act: 0; GPR119 counter: 4

What do the screens show for `O=[N+]([O-])c1ccc(Oc2ccc(S(=O)(=O)Nc3ccccc3)cc2)cc1`?
TEAD-YAP inh: 24; GPR151 activ: 1; FBW7 act: 0; MITF inh: -11

What do the screens show for `O=C(COc1ccccc1)Nc1ccc(Cl)cn1`?
TEAD-YAP inh: -19; GPR151 activ: 7.8*; FBW7 act: 0; MITF inh: -1; GPR151 conf act: 0; GPR119 counter: -5
